This is a sample that favours compounds with a hit; in the whole collection about 10% have one here.
p97 inhibitor: inhibitors of human p97 ATPase, primary screen, biochemical | Transitional endoplasmic reticulum ATPase (Homo sapiens), P55072 | recombinant p97 ATPase, Kinase-Glo ATP luminescence, 3 h | inhibition, % at 8 µM | 220,000 tested, 0.42% active; in the data active = inhibition above about 15%;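 also: 0% = DMSO vehicle and 100% = wells lacking enzyme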
Target sequence (P55072 whole entry, looked up): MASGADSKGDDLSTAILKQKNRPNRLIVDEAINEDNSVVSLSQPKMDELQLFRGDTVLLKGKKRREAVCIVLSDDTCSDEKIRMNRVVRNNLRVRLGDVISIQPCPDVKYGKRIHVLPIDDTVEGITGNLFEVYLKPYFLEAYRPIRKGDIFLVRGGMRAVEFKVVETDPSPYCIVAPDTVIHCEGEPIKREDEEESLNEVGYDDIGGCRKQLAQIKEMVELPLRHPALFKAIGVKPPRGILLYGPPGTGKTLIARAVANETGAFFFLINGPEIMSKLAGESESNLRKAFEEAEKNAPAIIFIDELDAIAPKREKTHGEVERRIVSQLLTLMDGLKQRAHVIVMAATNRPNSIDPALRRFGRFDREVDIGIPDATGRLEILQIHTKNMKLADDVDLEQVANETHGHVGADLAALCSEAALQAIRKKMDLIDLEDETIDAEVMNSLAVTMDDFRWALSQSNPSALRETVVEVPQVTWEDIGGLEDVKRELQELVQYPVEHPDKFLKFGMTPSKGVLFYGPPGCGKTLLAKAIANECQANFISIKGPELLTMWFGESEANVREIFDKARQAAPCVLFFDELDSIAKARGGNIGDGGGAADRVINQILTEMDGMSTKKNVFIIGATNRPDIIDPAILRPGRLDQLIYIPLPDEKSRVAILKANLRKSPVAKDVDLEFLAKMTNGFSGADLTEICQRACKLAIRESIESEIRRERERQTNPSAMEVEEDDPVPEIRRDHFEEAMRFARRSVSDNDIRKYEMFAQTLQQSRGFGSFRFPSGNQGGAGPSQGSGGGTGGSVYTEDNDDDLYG
HCT116 bCat-KO: primary screen for growth suppressors in beta-catenin knockout HCT116 cells (colon tumor, human). HCT116 beta-catenin knockout viability, CellTiter-Glo, 60 h; active compounds read low. viability, % at 10 µM. 140,000 tested, 1.5% active;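 active = viability at or under a set limit, the compound median less 4 SD, cut at about 6% in these data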;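 also: 0% = Hyamine 1622 control at 20 µM and 100% = untreated cell control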
L major viab: Leishmania major promastigote growth inhibition, primary screen; Leishmania major promastigotes, resazurin fluorescence viability; inhibition, % at 10 µM; 200,000 tested, 9% active; in the data active = inhibition above about 50%;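 also: promastigotes grown with compound for 44 hours at 28 °C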
ROMK primary: ROMK potassium channel modulators, primary screen, cell-based, thallium flux, MLSMR library; ATP-sensitive inward rectifier potassium channel 1 (Homo sapiens), P48048; Tet-inducible ROMK, thallium flux fluorescence; actives lie on both sides; B-score at 10 µM; 130,000 tested, 2% active;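 active = signal ratio slope over the read window, or its plate-corrected B-score, at least 3 SD from the plate mean, either direction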;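 also: B-score of the F/F0 ratio slope over 7 to 12 s after thallium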
Insulin prom inh: inhibitors of insulin promoter-driven GFP, primary screen, imaging, TRM-6 cells (human fetal islet line), eGFP reporter, cell count | reporter expression induced with tamoxifen | inhibition, % at 2 µM | 130,000 tested, 0.9% active | AID 1273, 2008;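 active = inhibition above the mean plus 3 SD, with well images judged a real hit on visual review, cut at about 60% in these data, passing the limit was not always enough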
HCT116 PTEN-null: growth suppression of PTEN-null HCT116, primary screen, cell-based, CellTiter-Glo. 140,000 tested, 1.2% active. AID 827, 2007. viability, % at 10 µM. HCT116 PTEN-null viability, 60 h; active compounds read low;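 active = viability at or below a set limit, 4 SD under the median of all tested compounds, cut at about 3.7% in these data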;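 also: PTEN knockout HCT116 line with beta catenin targeted HCT116 as companion control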
* = called active by the depositor; / = no result shown.

SMILES	p97 inhibitor	HCT116 bCat-KO	L major viab	ROMK primary	Insulin prom inh	HCT116 PTEN-null
BrC(=C\c1ccccc1)/C=N/Nc1ccc2nncn2n1	5	/	/	/	/	/
Cn1nc(C(=O)OCc2ccc(Br)cc2F)c2ccccc2c1=O	-3	/	-12	-0.44	-15	/
Cc1ccc(C)c(CSC2=NN3CCCC(=O)N=C3S2)c1	-5	/	/	-0.053	/	/
Cc1oc2c(c1C(=O)c1ccc(Cl)cc1)C(=O)C(=O)c1ccccc1-2	3	0.9*	101*	/	13	0.9*
COc1ccc(NC(=O)c2cccn(CC=C(C)C)c2=O)cc1	2	/	21	-0.037	26	/
COc1ccc(S(=O)(=O)NCCc2nnc3ccc(SCC(=O)Nc4nc(C)cs4)nn23)cc1	1	97	-5	0.41	-31	101
CN(C)S(=O)(=O)c1cccc(C(=O)Nc2ccccc2[N+](=O)[O-])c1	5	13	4	0.34	53	6
CCOC(=O)c1ccc(NC(=O)N2CCN(c3cccc(OC)c3)CC2)cc1	1	/	18	0.68	/	/
CC(C)CCNC(=O)C1CCC(=O)N1C(C)C (stereo unspecified)	3	100	-2	/	31	107
Clc1ccc(OCCCn2ccnc2)c(Br)c1	2	69	95*	-0.88	31	80
O=S(=O)(c1ccccc1Cl)N1CCCC1c1nc(-c2ccccc2Cl)no1 (stereo unspecified)	-3	61	89*	/	-21	68
CN(NC1CC(=O)N(c2ccccc2)C1=O)c1ccccc1 (stereo unspecified)	1	95	-6	/	/	104
Cc1ccc(OCc2cnc(Cl)s2)c(C)c1	-1	/	-8	0.023	/	/
CCCN(CCC)C(=S)NC(=O)c1ccc(Cl)cc1Cl	1	30	1	/	20	31
Cc1cc([N+](=O)[O-])ccc1NC(=O)Nc1ccc(F)cc1F	0	/	67*	-0.42	-58	/
CN(C)CC/C=C1\c2ccccc2Sc2ccc(Cl)cc21	2	11	64*	/	41	15
COc1cccc(-c2c[nH]c(=O)[nH]c2=O)c1	3	/	-8	/	/	/
COc1ccc(CCc2nnc(CCC(=O)NCc3ccc4ncccc4c3)o2)cc1	3	/	-3	-0.2	/	/
CN(C)CCCN(Cc1ccccc1)C(=S)NCc1ccccc1	1	/	86*	-0.099	/	/
COc1cccc(-c2nnc(NC(=O)c3ccc(S(=O)(=O)N4CCOCC4)cc3)o2)c1	-3	15	96*	0.79	/	14
COc1cccc2cc(S(=O)(=O)c3ccccc3)c(=Nc3ccc4c(c3)OCCO4)oc12	3	89	92*	/	0	91
CCSc1nnc(NC(=O)c2ccccn2)s1	2	11	98*	/	-178	7
O=S(=O)(c1ccc(-c2csc(-c3cccnc3)n2)cc1)N1CCCC1	-3	103	15	/	62	96
CCOc1cccc(C(=O)NC(c2ccccc2)C(C)C)c1 (stereo unspecified)	0	/	57*	0.5	/	/
Cc1ccc(C(=O)NCCn2c(N)c(C#N)c3nc4ccccc4nc32)cc1	1	74	7	-0.89	-450	76
SMILES	p97 inhibitor	HCT116 bCat-KO	L major viab	ROMK primary	Insulin prom inh	HCT116 PTEN-null
COc1ccc(CCNc2ccc(N3C(=O)CC(C)C3=O)cc2[N+](=O)[O-])cc1OC (stereo unspecified)	1	/	1	-1.3	-21	/
COc1ccc(-c2nn(-c3ccccc3)cc2/C=N/NC(=O)c2cccc(S(=O)(=O)Nc3ccccc3Cl)c2)cc1	3	22	81*	/	14	25
CCOc1ccc(S(=O)(=O)NCc2ccc(F)cc2)c2cccnc12	1	98	89*	/	-19	108
Cc1cc(/C=N/n2cnnc2)c(C)n1-c1ccc(OCc2ccc(Cl)cc2Cl)cc1	-4	3.7*	98*	/	0	4
CN(C)CCNC(=O)c1ccc2c(c1)N(Cc1ccc(F)cc1)CCS2	-2	32	100*	/	/	29
COCC1CCCN(C(=O)c2ccc(OC3CCN(Cc4ccccn4)CC3)cc2)C1 (stereo unspecified)	2	/	-4	0.79	/	/
